PubChem BioAssay (EPA / NIEHS)
Active and inactive are the calls of the source. How the source made its calls: active means hit-call score of the fitted dose curve at least 0.9, where 1 is the maximum; inactive means score below 0.9.

Assay: ATG_CMV_CIS: Attagene CIS-FACTORIAL HepG2 Assay for human CMV (Internal Marker) (AID 2282928);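 further: endpoint acts as a background internal control marker rather than a target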
Settings: HepG2 CMV promoter reporter, transcription factor profiling; actives raise or lower the signal
Description: ATG_CIS is a cell-based, multiplexed-readout assay that uses HepG2, a human liver cell line, with measurements taken at 24 hours after chemical dosing in a 24-well plate.ATG_CMV_CIS is one of 52 assay component(s) measured or calculated from the ATG_CIS assay. It is designed to make measurements of mRNA induction, a form of inducible reporter, as detected with fluorescence intensity signals by Reverse transcription polymerase chain reaction (RT-PCR) and Capillary electrophoresis technology.Data from the assay component ATG_CMV_CIS was analyzed into 1 assay endpoint. This assay endpoint, ATG_CMV_CIS, was analyzed with bidirectional fitting relative to DMSO as the negative control and baseline of activity. Using a type of inducible reporter, measures of mRNA for gain or loss-of-signal activity can be used to understand the background control at the transcription factor-level as they relate to the gene . Furthermore, this assay endpoint can be referred to as a secondary readout, because this assay has produced multiple assay endpoints where this one serves a background control function. To generalize the intended target to other relatable targets, this assay endpoint is annotated to the background measurement intended target family, where the subfamily is internal marker.
Human liver HepG2 cells are transiently transfected with multiple reporter transcription units (MRTUs) in 6-well plates using FuGene 6 reagent (Roche; 3 ml FuGene/1 mg DNA). The MRTU constructs are regulated by a cis-regulating element (promoter). […] A major difference between the CIS and TRANS system is that in CIS activities of endogenous TFs are measured, whereas the TRANS assay evaluates changes in activities of exogenous, chimeric NR-Gal4 proteins. […] At the end of 24 hour incubation, total RNA was isolated using TriZol reagent (Invitrogen). The isolated RNA is then reverse-transcribed using oligo(dT) primer and Mo-MLV reverse transcriptase (Invitrogen) with DNAse I (Ambion) treatment for 30 min. The one-tenth of the produced cDNA was amplified by PCR using Taq DNA polymerase (Invitrogen) and two reporter sequence-specific primers. The PCR products were fluorescently labeled by primer extension with 6-arboxyfluorescein (6-FAM) 5'-labeled reporter sequence-specific primer (2 min at 95 C, 20 s at 68 C and 10 min at 72 C) and these products were digested with 5U of HpaI (New England Biolabs) for 2h at 37 C. The fragments were purified using Qiaquick PCR columns (Qiagen), analyzed on an ABI 3130xL genetic analyzer (Applied Biosystems) with peak positions identified by using a set of X-rhodamine (ROX)-labeled MapMarker1000 molecular weight standards (BioVentures). The raw capillary electrophoresis data was processed using Attagraph software (Attagene).
In the case of `CCOC(=O)CCCCCCCCC(=O)OCC`, the outcome is reported as “inactive”. In the case of `NC(=O)c1c(Cl)cccc1Cl`, the outcome is reported as “inactive”. For `Cc1ccccc1S`, the outcome was “inactive”. In the case of `O=C1CCCCCCCCCCCC(=O)OCCO1`, the outcome is reported as “inactive”. For `CC(O)COCC(C)O` (stereo not given), the outcome was “inactive”. In the case of `CC(C)=CCCC(C)=CC(=O)O`, the outcome is reported as “inactive”. In the case of `COc1ccc(N)c(C)c1`, the outcome is reported as “inactive”. In the case of `CCC(C)C1CCCCC1=O` (stereo not given), the outcome is reported as “inactive”. With `CC/C=C\CCOC(=O)C(C)C` the outcome was “inactive”. For `CCC(=O)OCC=Cc1ccccc1`, the outcome was “inactive”. In the case of `O=C(O)C1=NN(c2ccc(S(=O)(=O)O)cc2)C(=O)C1`, the outcome is reported as “inactive”. In the case of `CCCCCC#CC(=O)OC`, the outcome is reported as “inactive”. In the case of `CCc1cccc(O)c1`, the outcome is reported as “inactive”. In the case of `CC(C)N(c1ccccc1)C(C)C`, the outcome is reported as “inactive”. With `CC(C)OB(OC(C)C)OC(C)C` the outcome was “inactive”. With `S=c1[nH][nH]c(=S)s1` the outcome was “inactive”. In the case of `NNC(=O)OCc1ccccc1`, the outcome is reported as “inactive”. In the case of `CCCCN(CCO)CCO`, the outcome is reported as “inactive”. In the case of `CCCCCCCOC(C)=O`, the outcome is reported as “inactive”. For `C=CC(O)CCCCC` (stereo not given), the outcome was “inactive”. With `O=C(O)c1ccc(C(=O)O)c(C(=O)O)c1` the outcome was “inactive”. With `CCCCCC1C(=O)CCC1CC(=O)OC` (stereo not given) the outcome was “inactive”. For `CCCCCCCCSCc1cc(C)c(O)c(CSCCCCCCCC)c1`, the outcome was “inactive”. In the case of `CCCCCC(=O)O[C@]1(C(C)=O)CC[C@H]2[C@@H]3CCC4=CC(=O)CC[C@]4(C)[C@H]3CC[C@@]21C`, the outcome is reported as “inactive”. For `C=C1CC[C@H]2O[C@]2(C)CC[C@@H]2[C@@H]1CC2(C)C`, the AC50 was 191 µM (active). For `CC1=CCC(C(C)(C)O)CC1` (stereo not given), the outcome was “inactive”. For `CC(C)(C)c1cc(CCC(=O)OCCSCCOC(=O)CCc2cc(C(C)(C)C)c(O)c(C(C)(C)C)c2)cc(C(C)(C)C)c1O`, the outcome was “inactive”. In the case of `CCCCCCCCCCCCS`, the outcome is reported as “inactive”. With `COc1ccc(OC)cc1` the outcome was “inactive”. In the case of `CCNC(=S)NCC`, the outcome is reported as “inactive”. With `CC(C)COC(=O)c1ccccc1` the outcome was “inactive”. In the case of `NC(=O)c1cccnc1`, the outcome is reported as “inactive”. With `CCCCN(CCCC)CCCCCCN(CCCC)CCCC` the outcome was “inactive”. In the case of `CC(C)CCOC(=O)CC(C)C`, the outcome is reported as “inactive”. For `O=C(O)c1ccco1`, the outcome was “inactive”. With `Cc1cc(O)c(C)c(C)c1O` the AC50 was 18.5 µM (active). In the case of `CCCCCCOC(C)=O`, the outcome is reported as “inactive”. With `CCC(=O)OC(C)(C)C1CC=C(C)CC1` (stereo not given) the outcome was “inactive”. With `COC(=O)C(C)Oc1ccc(Oc2ncc(C(F)(F)F)cc2Cl)cc1` (stereo not given) the outcome was “inactive”. In the case of `CCCCCCCCCCCCOCCOS(=O)(=O)O`, the outcome is reported as “inactive”.
